Experimental data published in PubChem BioAssay (NCI).
The panel holds about 79,000 compounds, 15% with a hit somewhere; the sample as a whole holds those more often. Unmarked numbers belong to inactive results. The source made the active and inactive calls. Cut-off read from the data, not from the text of the source: active = growth inhibition above about 70%; inactive = the rest.

Tests used:
[1] = NCI Yeast Anticancer Drug Screen. Data for the rad50 strain (AID 155);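 note: 0% = growth of vehicle-only cultures of the same strain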; conditions: S. cerevisiae rad50 strain growth inhibition, active compounds read high; at 50.0 µM unless noted
Outline: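 Genetically altered yeast (DNA repair pathway); compound treatment; growth inhibition vs vehicle ctrl.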

[2] = NCI Yeast Anticancer Drug Screen. Data for the mec2-1 strain (AID 157); conditions: S. cerevisiae mec2-1 strain, active compounds read high; at 50.0 µM unless noted
Outline: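 Mutant yeast (mec2-1) grown with compound; growth inhibition relative to vehicle control reported.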

[3] = NCI Yeast Anticancer Drug Screen. Data for the sgs1 mgt1 strain (AID 161);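 note: 0% = growth of cultures given vehicle only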; conditions: S. cerevisiae sgs1 mgt1 strain, active compounds read high; at 50.0 µM unless noted
Outline: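 Growth of a repair-deficient yeast mutant was monitored after compound treatment and expressed as inhibition relative to vehicle-treated cultures.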

[4] = NCI Yeast Anticancer Drug Screen. Data for the cln2 rad14 strain (AID 165);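 note: 0% = growth equal to vehicle treated cultures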; conditions: S. cerevisiae cln2 rad14 strain, active compounds read high; at 50.0 µM unless noted
Outline: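 Readout is yeast growth inhibition versus vehicle-treated controls, using a strain with cln2 and rad14 alterations exposed to compound.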

[5] = NCI Yeast Anticancer Drug Screen. Data for the bub3 strain (AID 167); conditions: S. cerevisiae bub3 mutant strain, active compounds read high; at 50.0 µM unless noted
Outline: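 Yeast carrying a defined mutation is treated with each compound, and growth is compared with that of vehicle-exposed cells to give inhibition.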

[6] = NCI Yeast Anticancer Drug Screen. Data for the mlh1 rad18 strain (AID 175); conditions: S. cerevisiae mlh1 rad18 strain growth inhibition, active compounds read high; at 50.0 µM unless noted
Outline: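 Genetically defined yeast (DNA repair-deficient) exposed to compounds; growth inhibition determined relative to vehicle.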

SMILES	growth inhibition [1]	growth inhibition [2]	growth inhibition [3]	growth inhibition [4]	growth inhibition [5]	growth inhibition [6]
O=CNC1c2ccccc2CCc2ccccc21	-1.15%	-12.9%	-11.4%	-2.45%	-22.6%	-5.85%
COc1ccc(OC2OC(CO)C(O)C(O)C2O)cc1 (stereo unspecified)	8.9%	-0.1%	-4.3%	18.1%	6.5%	-50.6%
Cc1ccc(C2=Nc3ccccc3NC(=O)C2)cc1	-2.6%	-20.1%	-12.6%	22.2%	-7.35%	-17.9%
c1ccc(C2c3ccccc3CN2c2ccccc2)cc1 (stereo unspecified)	25.4%	6.2%	11.4%	9.4%	23.1%	2.35%
FC(F)(F)c1cc(NC(=S)SCc2ccc3c(c2)OCO3)ccc1Cl	73.5% (active)	63.9%	73.3% (active)	38.5%	59.2%	84% (active)
NC1=NC(=O)/C(=C/c2ccccc2[N+](=O)[O-])C(N)=N1	-26.9%	-0.05%	10.8%	4.8%	-5.6%	24.1%
C=CCOC(=O)COc1ccc(Cl)cc1	-0.95%	-8.1%	-12.3%	-2.15%	-7.75%	0.55%
CC1=C(C(=O)Nc2cc(=O)n(C)c(=O)n2C)C(c2ccco2)C(C(=O)Nc2cc(=O)n(C)c(=O)n2C)=C(C)N1	-0.5%	17.9%	-10.9%	13.3%	-4.6%	-0.4%
Cc1ncc(CO)c(CO)c1OCC(O)CN1CCN(c2ccc(F)cc2)CC1 (stereo unspecified)	-15.8%	-2.65%	-8.25%	-41.2%	-6.9%	-0.45%
S=c1sc2c(s1)SCCCCSCCCCSc1sc(=S)sc1SCCCCSCCCCS2	13.3%	8.6%	1.1%	16.1%	6.75%	-29.4%
CCCNC(=O)Cn1c(-c2ccccc2)cc2ccccc21	13.4%	5.5%	16.7%	18.4%	27.9%	-52.8%
O=C(Cc1ccc(CC(=O)NCCCCc2ccccc2)cc1)NCCCCc1ccccc1	0.75%	-3.25%	-14.9%	-8.85%	-7.9%	13.1%
CCc1ccc(O)cc1O	-18.4%	-12.9%	-43.1%	10.7%	-30.6%	-4.6%
CC(=O)OC1OC(COC(c2ccccc2)(c2ccccc2)c2ccccc2)C(OC(C)=O)C(OC(C)=O)C1OC(C)=O (stereo unspecified)	12.8%	-8.6%	-6.15%	6.4%	1.7%	24.6%
Cc1ccc(S(=O)(=O)N/N=C(\c2nc3ccc(Cl)cc3[nH]c2=O)C(O)c2cccc([N+](=O)[O-])c2)cc1 (stereo unspecified)	-1.5%	-24%	-9.35%	11.7%	-22.6%	-0.5%
CC(=O)Nc1ccc(C2NCc3cnc(C)nc3N2)cc1 (stereo unspecified)	0.35%	-0.75%	0.15%	-6.95%	10.2%	0.95%
CCN(CC)CC(=O)Nc1ccc2c(c1)C(=O)c1ccc(NC(=O)CN(CC)CC)cc1C2=O	22.1%	8%	-4.5%	16.4%	-1.2%	-8%
O=C1OC(c2ccccc2)Cc2ccccc21 (stereo unspecified)	-20.2%	-10.8%	-22.1%	4.55%	3.15%	-9.9%
Cc1ccc([N+](=O)[O-])cc1N1C(=O)c2ccccc2C1=O	14.5%	-13.6%	12.6%	8.2%	13.6%	13.2%
O=C(O)c1ccccc1S(=O)Cc1ccc(Br)cc1 (stereo unspecified)	-10.6%	-10.6%	-23.1%	-6.1%	-0.3%	3.5%
Cc1ccccc1C(=O)NC(O)(C(F)(F)F)C(F)(F)F	2.4%	10.2%	14.6%	32.9%	16.9%	5.05%

SMILES	growth inhibition [1]	growth inhibition [2]	growth inhibition [3]	growth inhibition [4]	growth inhibition [5]	growth inhibition [6]
C(#Cc1ccccc1)CC#Cc1ccccc1	5.4%	10.2%	-11.7%	-0.3%	-11.2%	3.05%
Oc1ccccc1/C=N/N1C(=S)N(C23CC4CC(CC(C4)C2)C3)C(=Nc2ccccc2)C1=Nc1ccccc1	-8.55%	-16.2%	-23.2%	2.35%	-3%	-14.3%
ON=C(c1ccccn1)c1ccccn1	11.1%	-7.6%	7.05%	4.35%	-8.25%	3.8%
CCC(=O)C1(C)OC1C(C)CC(C)C1OC(=O)CC2(O)CC=C(C)C(O2)/C(C)=C/CCCC(OC2CC(OC(N)=O)C(O)C(C)O2)/C=C/C(C)C(O)C1C (stereo unspecified)	78% (active)	83.5% (active)	82.5% (active)	84.5% (active)	85.2% (active)	83.2% (active)
COc1ccc2nc3cc([N+](=O)[O-])ccc3c(NCCCN(C)C)c2c1	7.05%	-1.9%	45.4%	20.9%	8.25%	5.4%
C/C(=N\NC(=S)Nc1nccs1)c1ccccn1	96.7% (active)	97.8% (active)	97.6% (active)	90.5% (active)	96% (active)	98.4% (active)
CC(=O)OC1CCC2(C)C3CCC4(C)C(C(C)CCCC(C)C)CCC4C3C3CC32C1 (stereo unspecified)	30.6%	-21.8%	29.1%	3.95%	-3.05%	0.1%
N=c1ccccn1C(=O)C1=Cc2cc(Cl)cc(Cl)c2OC1	-15.6%	0.75%	-1.85%	-25.8%	7.65%	-2.25%
CN(C)CCNC(=O)Cn1ccc(=O)c2ccc([N+](=O)[O-])cc21	11.9%	6.55%	20.6%	20.8%	-5.85%	-39.5%
CCc1cccc(CC)c1NC(=S)N/C=C(\C#N)S(=O)(=O)c1ccc(C)cc1	-4.8%	-10.6%	17.4%	-15.4%	-5.5%	-20.5%
NC(=O)C1(N2CCCCC2)CCNCC1	7.85%	-16.5%	-8.2%	6.9%	-5.45%	3.95%
Oc1ccc(C(Cc2ccccc2)NCc2ccccc2)cc1 (stereo unspecified)	-8.15%	14.6%	15.7%	-12.6%	5.25%	17.9%
CN(Cc1ccccc1Cl)C(=S)NC1CCCCC1	62%	88.8% (active)	86% (active)	34.8%	81.3% (active)	85.5% (active)
O=C1OCCOCCOCCOCCOCCOC(=O)c2cccc1n2	18.1%	12.2%	20.4%	18.1%	12.5%	16.1%
CCN(CC)CC(C)O (stereo unspecified)	39.7%	13.2%	21%	-26.9%	-9.45%	30.6%
COc1cc(OC)c2c(c1)OC(c1cccnc1)C(c1ccccc1)C2=O (stereo unspecified)	-5.2%	-57.9%	-5%	-27.7%	12.5%	3.9%
O=C1c2ccccc2C(=O)N1CCS(=O)(=O)O	8.65%	18.1%	14.2%	-7.55%	10.2%	9.9%
Nc1nc(=S)c2c(ncn2CCO)[nH]1	-25.1%	-32.2%	15.3%	3.4%	-16.1%	3.85%
Cc1ccc(OCCC(=O)N(C)C)cc1	5.05%	2.9%	-8.25%	-10%	4.2%	10.9%
OC1CN(c2ccc(Br)cc2)CC(O)CN(c2ccc(Br)cc2)C1 (stereo unspecified)	98.7% (active)	99.7% (active)	99.7% (active)	99.5% (active)	99.5% (active)	99.7% (active)
